# From the supplement of paper PMC9948646
# Values without a mark were called inactive.
# System: gramicidin D channels in DC22:1PC lipid vesicles (bilayer-modifying potency)
# Assay: initial Tl+ fluorescence quench rate relative to no-drug control (NormRate, gramicidin monomer-dimer shift) (ratio (fold of control)); higher = stronger bilayer-modifying effect (equilibrium shifted toward conducting dimers), active = 1.5 or more
# Conditions: 10 µM; lipid concentration 50 µM; temperature: 25 °C
# Description: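 Stopped-flow fluorescence quench assay: ANTS-loaded DC22:1PC large unilamellar vesicles doped with gramicidin D (1:2000), 50 µM lipid, equilibrated 10 min with 10 µM drug (0.1% DMSO), mixed with Tl+ quench buffer at 25°C. Initial quench rate (Tl+ influx) was fitted with a modified stretched exponential and normalised to the no-drug control rate (NormRate); duplicates from two independent LUV preparations (triplicates for 7 drugs).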
row,SMILES,initial Tl+ fluorescence quench rate
1,COc1ccccc1OCCCCn1c(C2CC2)nc2ccccc21,1.18
2,CCc1ccc([C@@H]2C[C@H](C(F)(F)F)n3ncc(C(=O)NCc4ccc(OC)cc4)c3N2)cc1,4.55 (active)
3,CN(C)CCNC(=O)N1CCCN(c2ncnc3cc(-c4ccccc4)sc23)CC1,1.11
4,COc1cccc(NC(=O)c2c(NC(=O)c3cccnc3)sc3c2CCC3)c1,1.55 (active)
5,O=C(Nc1c(O)cccc1-c1nc2c(C(=O)O)cccc2o1)c1cc(-c2ccccc2)on1,1.35
6,O[C@@H](c1cc(C(F)(F)F)nc2c(C(F)(F)F)cccc12)[C@H]1CCCCN1,2.24 (active)
7,CNCC[C@H](Oc1ccc(C(F)(F)F)cc1)c1ccccc1,1.41
8,C[C@H]1COC2(CCN(c3nc(=O)c4cc(C(F)(F)F)cc([N+](=O)[O-])c4s3)CC2)O1,1.08
9,Nc1ncc(-c2ccc(C(F)(F)F)nc2)cc1-c1ccc(C(F)(F)F)nc1,1.08
10,CN1CCN(CCCOc2ncc(Nc3ncc(-c4ccc(C(F)(F)F)c(F)c4)nc3C(N)=O)cn2)CC1,3.11 (active)
11,[H]/N=C(/N)c1ccc(-c2cc(-c3ccccc3)on2)cc1,1.08
12,N[C@H](CC(=O)c1ccc(Cl)cc1Cl)C(Cl)(Cl)Cl,1.12
13,CCCS(=O)(=O)N1CCC(CO)(Cc2ccccc2C(F)(F)F)CC1,1.62 (active)
14,NCC[C@H](O)C(=O)N[C@@H]1C[C@H](N)[C@@H](O[C@H]2O[C@H](CN)[C@@H](O)[C@H](O)[C@H]2O)[C@H](O)[C@@H]1O[C@H]1O[C@H](CO)[C@@H](O)[C@H](N)[C@H]1O,1.02
15,Cc1cc(NC(=O)c2ccc(S(=O)(=O)N(Cc3ccccc3)C(C)C)cc2)no1,1.14
16,c1ccc(-c2cc(N3CCCCC3)c3ccccc3n2)nc1,1.08
17,O=C([C@@H](Cc1c[nH]c2ccccc12)NS(=O)(=O)c1ccc(Cl)cc1)N1CCCCC1,4.26 (active)
18,COc1ccc(Cn2cnc3c(-c4ccco4)nc(Cl)nc32)cc1,1.59 (active)
19,CN1CCN(c2nccc3nc(-c4ccc(F)c(F)c4)[nH]c23)CC1,1.11

row,SMILES,initial Tl+ fluorescence quench rate
1,O=C(Nc1nnc(-c2ccc(Cl)cc2)o1)c1cccc(C(F)(F)F)c1,1.07
2,Brc1c(-c2ccc3c(c2)OCO3)nc2ncccn12,1.12
3,FC(F)(F)c1ccc(N(c2cccnc2)C2CCN(c3ccc(C(F)(F)F)cn3)CC2)cc1,1.56 (active)
4,C[C@@H](Oc1ccccc1)C(=O)Nc1nc(-c2ccccn2)cs1,1.29
5,NS(=O)(=O)c1cncc(-c2ccc3nccc(-c4cn[nH]c4)c3n2)c1,1.18
6,Cc1cccnc1NC(=O)c1cccc(OCc2c(C)noc2C)c1,1.07
7,Nc1cccnc1Nc1ccc(Cl)cc1,1.05
8,CC1=Nc2ccc(Cl)cc2[C@H](c2ccccc2)N1CCNC(=O)CN(C)C,1.07
9,COc1ccc(O[C@H](C)C(=O)Nc2ccc(Cl)cc2C)cc1,1.05
10,C[C@H](C(=O)Nc1ccc2oc(-c3ccncc3)nc2c1)c1ccccc1,1.09
11,CCCn1nnc(NC(=O)COc2ccc(C3CCCCC3)cc2)n1,2.51 (active)
12,CC(C)[C@@H](Oc1cccc2ccccc12)C(=O)O,1.1
13,CN1CCCN([C@H](c2ccccc2)c2ccc(Cl)cc2)CC1,1.43
14,Cc1ccc2oc(-c3cc(NC(=O)Cc4ccccc4)ccc3Cl)nc2c1,1.18
15,CN1CCC(NCc2cccc(-c3ccc(S(=O)(=O)NCc4ccccc4)cc3)c2)CC1,1.94 (active)
16,c1ccc(-c2[nH]c3ccccc3c2[C@H](c2ccccn2)N2CCCC2)cc1,1.06
17,CN1CCN(S(=O)(=O)c2ccc(-c3ccc4c(Nc5ccc6nn[nH]c6c5)ccnc4c3)cc2)CC1,1.28
18,CN1CCN(c2nccc3[nH]c(-c4cccc(F)c4)cc23)CC1,1.1
